This is an account of results in PubChem BioAssay AID489043 (National Center for Advancing Translational Sciences (NCATS), 2010).

Each structure is given as a SMILES string. Inconclusive results are not listed. Values without a mark were called inactive. The source made the active and inactive calls. Calls come from the whole dose curve; as a rule, active = well fitted activation curve with a large enough effect; inconclusive = small, poorly fitted or top-dose-only effect; inactive = flat fitted curve, though single readings scatter.
Potency is the fitted concentration of half-maximal effect.

Sequence of Relaxin receptor 2 (Homo sapiens) (Q8WXD0 whole entry, looked up): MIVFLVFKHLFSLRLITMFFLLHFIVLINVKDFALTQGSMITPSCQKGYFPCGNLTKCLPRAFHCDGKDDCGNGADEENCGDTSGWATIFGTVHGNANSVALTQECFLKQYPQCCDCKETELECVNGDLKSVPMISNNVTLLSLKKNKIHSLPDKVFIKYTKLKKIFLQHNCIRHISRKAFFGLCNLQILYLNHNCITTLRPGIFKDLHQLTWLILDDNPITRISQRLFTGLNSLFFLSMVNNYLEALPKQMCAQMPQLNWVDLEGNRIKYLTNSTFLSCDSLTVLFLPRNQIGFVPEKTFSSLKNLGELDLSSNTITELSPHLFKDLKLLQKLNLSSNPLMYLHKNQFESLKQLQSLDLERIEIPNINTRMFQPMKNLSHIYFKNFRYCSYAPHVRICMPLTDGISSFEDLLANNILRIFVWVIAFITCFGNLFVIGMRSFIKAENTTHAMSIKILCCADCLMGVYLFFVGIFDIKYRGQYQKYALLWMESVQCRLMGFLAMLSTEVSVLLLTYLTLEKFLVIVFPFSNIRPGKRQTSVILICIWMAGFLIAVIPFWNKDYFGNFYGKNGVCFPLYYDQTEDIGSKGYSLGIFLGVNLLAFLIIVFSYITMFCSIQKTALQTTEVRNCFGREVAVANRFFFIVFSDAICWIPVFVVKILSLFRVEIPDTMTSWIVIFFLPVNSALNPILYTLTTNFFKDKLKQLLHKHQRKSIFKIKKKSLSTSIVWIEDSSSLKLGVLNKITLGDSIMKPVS

The target of the assay is Relaxin receptor 2 (Homo sapiens) (UniProt Q8WXD0). The assay is described as follows: qHTS Assay for Agonists of the Relaxin Receptor RXFP1: RXFP2 Hit Validation. Note: nearly all actives have a fitted effect of over 65% in size. As to conditions: HEK293 RXFP2 cAMP TR-FRET, 30 min; series mostly up to 115 µM; activation: at the top concentration. In a few lines:
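Selectivity counter-assay for cAMP accumulation: RXFP2-HEK293 cells given compounds with Ro 20174 for 30 min at 37C, then lysed for TR-FRET cAMP detection. Data scaled to 29 nM porcine relaxin (100%); Hill-equation EC50.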
Turning to `c1ccc(COn2nnc3ccccc32)c(COn2nnc3ccccc32)c1`, the “activation” value was 1.12% [at 44.7 µM].

For the compound `CCN(CC)S(=O)(=O)c1ccc2c(c1)N(CC(=O)NCc1ccccn1)C(=O)CO2`, the Potency is 34.6 µM (active).

As to `O=C(Nc1ccccc1)c1ccccc1NC(=O)C1CCCCC1`, the “activation” value is 5.98% [at 125 µM].

Regarding `CN(CC(=O)Nc1ccccc1Cl)C(=O)COC(=O)Cc1c(F)cccc1Cl`, the “activation” value is 0.312% [at 44.7 µM].

For the compound `O=C(Nc1ccccc1C(=O)NCc1ccccc1)c1ccco1`, the “activation” value was 5.45% [at 125 µM].

With `Cc1cc(C(=O)COC(=O)Cn2cnc3c2c(=O)n(C)c(=O)n3C)c(C)n1C`, the Potency is 15.5 µM (active).

Consider `O=c1c2ccccc2cnn1Cc1n[nH]c(=S)n1-c1ccc(F)c(Cl)c1`, for which the Potency is 15.5 µM (active).

Turning to `CCc1ccc2n(-c3ccc(OC)cc3)c([S-])c(C(=O)Nc3cc(C)cc(C)c3)[n+]2c1`, the Potency was 30.8 µM (active).

Regarding `Cc1cc(NC(=O)CSc2ncnc3c2cnn3-c2cccc(Cl)c2)no1`, the “activation” value was 18.2% [at 44.7 µM].

Regarding `N#Cc1c(N)nc(SCC(=O)C23CC4CC(CC(C4)C2)C3)c(C#N)c1-c1ccc(Cl)cc1`, the Potency was 12.3 µM (active).

Turning to `Nc1ncnc2c1ncn2C1OC(CO)C(O)C1O` (configuration not stated), the Potency is 7.76 µM (active).

`O=C(O)CSc1ccnc2cc(Cl)ccc12`: the Potency is 21.8 µM (active).
